TDP-43 yeast inh: rescues yeast growth from TDP-43 toxicity; TDP-43 expressing yeast growth rescue, BacTiter-Glo, 24 h; 1.8% of 410,000 active; Potency, µM (doses to about 46.1 µM), without a hit: at the highest dose growth rescue (activation), hits mostly activators; also: % of control where 0% means no effect; nearly all actives have a fitted effect of over 50% in size
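In this qHTS, compounds that restore growth of yeast expressing TDP-43 appear as activators. Cells (OD600=0.02, galactose medium, raffinose-pregrown) are incubated with compound 24 hr at 30 deg C and growth is quantified by BacTiter-Glo.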
aSyn yeast inh: inhibitors of alpha-synuclein toxicity in yeast | Yeast expressing alpha-synuclein, growth rescue, BacTiter-Glo, 24 h | Potency, µM (series often up to 46.1 µM), without a hit: at the top dose growth rescue (activation), most hits filed as activators | 0.14% of 370,000 active | AID 652106; also: % of control where 0% means no effect; nearly all actives have a fitted effect of over 65% in size
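Galactose-induced alpha-syn yeast (OD600=0.02, raffinose-pregrown) + pinned cpd, 24 hr, 30 deg C; growth by BacTiter-Glo luminescence. Growth restoration scores as activation.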
Abeta rescue: restores growth of yeast expressing A-beta42 peptide; Potency, µM (top dose mostly 46.1 µM), hits mostly activators; yeast expressing A-beta42, growth rescue, OD600, 48 h; response scale: 0% DMSO, 100% iron-clioquinol control; 0.063% of 410,000 active; also: nearly all actives have a fitted effect of over 55% in size
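Growth rescue measured by 600 nm absorbance after 48 h yeast culture at 30 C with compound. Values normalized between DMSO and an equimolar ferric chloride plus clioquinol control.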
FUS yeast rescue: suppressors of FUS proteinopathy in yeast. S. cerevisiae FUS-expressing, growth rescue, OD600, 24 h. Potency, µM (series often up to 76.6 µM), usual class: activators. 0.24% of 390,000 active;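 also: plate controls were DMSO vehicle for no effect and reference control for full effect; nearly all actives have a fitted effect of over 55% in size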
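Restored growth of FUS-toxic S. cerevisiae, read as 600 nm absorbance after 24 h at 30C in galactose medium (starting OD 0.005). Controls CP55940 and DMSO.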
* marks the source's active call; other numbers are inactive results; i = inactive; ? = inconclusive; . = not tested or not shown; [ ] = dose if it differs, or a comment. Sampled rows, rich in hits. Any-hit rate of the full collection: about 2.1%. Calls follow the shape of the dose curve; as a rule, active = well fitted curve in the direction sought with a large enough effect; inconclusive = small, poorly fitted or top-dose-only effect, or another doubt; inactive = no such curve, though single readings can be large; an effect the other way counts as inactive or inconclusive. Potency is read from the fitted curve at half-maximal effect.

SMILES	TDP-43 yeast inh	aSyn yeast inh	Abeta rescue	FUS yeast rescue
C=CC[C@@H](CC(=O)N[C@@H](CO)Cc1ccccc1)C(=O)N[C@H](COC(=O)[C@@H](CC=C)Cc1ccc(F)cc1)Cc1ccccc1	11.2%	1.3%	i	i
COC(=O)C[C@H]1CC[C@H]2[C@H](COc3ccc(NC(=O)c4cccs4)cc3C(=O)N2C)O1	.	.	.	i
CC(=O)C1=C(C)NC(SCC(=O)c2ccc(Cl)c(Cl)c2)=C(C#N)C1c1ccco1 (stereo unspecified)	-0.9%	5.9%	i	i
COc1ccc(CCn2c(=S)[nH]c(=O)c3cccnc32)cc1OC	.	-8.2%	.	.
O=C(CSc1nc2ccccc2nc1N1CCCCC1)NCc1ccc(Cl)cc1Cl	.	.	.	i
O=C(COc1ccc(Cl)cc1)NCCSCc1cccc(Cl)c1	15.8µM*	18.2%	i	i
CCNC1=C(Cl)C(=O)c2ccccc2C1=O	12.6µM*	3.3%	i	i
O=C(/C=C/Nc1cccc([N+](=O)[O-])c1)c1ccco1	-1.3%	12.6µM*	i	i
CCOC(=O)CC[C@H]1CC[C@]2(CCCN(S(C)(=O)=O)C2)O1	.	.	.	i
O=C(NCc1ccco1)c1cc([N+](=O)[O-])ccc1N1CCCCC1	14.1µM*	0.4%	i	i
CCCC1Cc2c(sc3nc(SC)nc(N)c23)CO1 (stereo unspecified)	-10.3%	-0.1%	i	i
COc1ccc(CC(=O)Nc2nc3c(s2)CC(C)CC3)cc1 (stereo unspecified)	12.6µM*	.	?	i
COc1cccc(Cn2c(SCC(=O)N(C)c3ccccc3)nc3ccccc32)c1	17.8µM*	.	i	?
O=C(Cc1ccc(OCC2CCCCC2)cc1)NO	.	22.4µM*	.	.
CCc1ccccc1NC(=O)Cn1cc2c(n1)CCC(C)C2 (stereo unspecified)	3.2%[9.22 µM]	.	i	i
c1ccc(-c2onc3cc4c(cc23)OCCO4)cc1	35.5µM*	-0.8%	i	i
O=C(COC(=O)/C=C/c1cccc(Cl)c1)NC1CCCC1	12.6µM*	-3.2%[1.84 µM]	i	i
CCOc1ccccc1OCCCC(=O)N1CCN(S(=O)(=O)c2ccc(Cl)cc2)CC1	14.4%	1.1%	i	i
Cc1cc(N2CCN(c3ccccc3F)CC2)n2cnnc2n1	?	.	i	i
O=C(O)c1ccc(S(=O)(=O)NCc2ccc3c(c2)OCO3)cc1	-4.2%	-2.9%	i	i
COc1cccc(C(=O)Nc2ccc(-n3nncc3-c3ccccc3)cc2)c1	35.5µM*	.	i	?
COc1cccc(-c2nnc3sc(-c4ccc(Br)o4)nn23)c1	.	.	.	i
O=C(Nc1nc2cc3c(cc2s1)OCCO3)C1CCCCC1	25.1µM*	-27.1%	i	i
O=C(CSc1ccc(F)cc1)NCCSc1ccccc1	12.6µM*	6.5%	i	i
COc1ccc(OCCn2cc(C=O)c3ccccc32)cc1	10µM*	-8.4%	i	i
SMILES	TDP-43 yeast inh	aSyn yeast inh	Abeta rescue	FUS yeast rescue
Fc1ccc(CSc2nnc(-c3ccncc3)o2)cc1	12.6µM*	-0.3%	i	i
O=C(CNC(=O)C1CCCCC1)OCC(=O)c1ccccc1	.	2.5%	.	.
COc1ccccc1N1CCN(C(=O)Nc2cccc(Cl)c2)CC1	-4.5%	5.9%	i	i
COc1ccc(-c2nc(CSCC(=O)NCc3ccccc3Cl)c(C)o2)cc1OC	25.1µM*	.	i	i
COCCNC(=O)C[C@H]1CC[C@H]2[C@@H](COc3ccc(NS(=O)(=O)c4ccc(Cl)cc4)cc3C(=O)N2C)O1	.	.	.	i
CCN(CC)/[N+]([O-])=N/Oc1ccc([N+](=O)[O-])cc1[N+](=O)[O-]	.	-73.0%	.	.
COP(=O)(O)C(COCCC(CC(C)C)NC(=O)OCc1ccccc1[N+](=O)[O-])NC(=O)OCc1ccccc1 (stereo unspecified)	.	.	.	i
N#CC1=C(N)N(c2ccccc2)C(=O)C1	16.1%	4.9%	i	i
O=C(COc1ccc(F)cc1Cl)Nc1cccc(S(=O)(=O)N2CCCC2)c1	35.5µM*	-2.0%	i	i
CCOc1ccc(NC(=O)Cn2cc(C(=O)c3ccc(CC)cc3)c(=O)c3ccc(C)nc32)cc1	-17.1%	.	i	i
CCN1C(=O)C(CC(=O)Nc2ccccc2Cl)N(NC(=O)c2cccc(F)c2)C1=S (stereo unspecified)	6.31µM*	15.0%	i	.
COC(=O)C1CN(Cc2cn(CCOC(C)=O)nn2)CCS(=O)(=O)N1Cc1ccc(Cl)cc1 (stereo unspecified)	.	.	.	i
CN(C)S(=O)(=O)c1ccc(C(=O)NCCSc2c(-c3ccc(Br)cc3)[nH]c3ccccc23)cc1	15.4%	.	i	i
COc1cc(OC)c(OC)cc1/C=C/c1cc[n+](C)c2ccccc12	.	-14.8%	.	.
COc1ccc2c(c1)OC[C@H]1[C@H]2N2C(=O)c3cc(OC)ccc3NC(=O)[C@@]2(C)[C@H]1c1ccccc1	5.01µM*	19.7%	i	i
CC(=O)NC(Cc1ccc(Cl)cc1)C(=O)NCC(N)C(=O)c1ccccc1 (stereo unspecified)	.	-0.7%	.	.
O=C(N/N=C\c1ccc([N+](=O)[O-])s1)C1COc2ccccc2O1 (stereo unspecified)	3.55µM*	7.0%	i	i
CCOc1ccc(NC(=O)CN2CCCN(c3ccc(OC)cc3)CC2)cc1	.	.	.	i
O=C1C2C(c3ccccc3)C=CC(c3ccccc3)C2C(=O)N1CCO (stereo unspecified)	-2.5%	23.3%	i	i
O=C(CCl)N(Cc1ccccc1)c1ccccc1	20µM*	-13.3%	i	i
O=C1CC(c2ccco2)Sc2ccccc2N1 (stereo unspecified)	15.0%	-0.1%	i	i
O=C(O)c1ccc2c(c1)C(=O)N(CCC1=CCCCC1)C2=O	15.7%	5.0%	i	i
O=C(CC(=O)c1ccccn1)c1ccccc1	?	12.6µM*	?	.
COC(=O)[C@@]12CCCCC3=C1N(CCC3)C(=O)[C@H]2CC(=O)N1CCN(C(=O)C2CC2)CC1	.	.	.	i
COc1cccc(-c2nnc(-c3ccc(C)o3)o2)c1	21.1%	-7.6%	i	i
SMILES	TDP-43 yeast inh	aSyn yeast inh	Abeta rescue	FUS yeast rescue
Cc1ccccc1Nc1nc(N)nc(CSc2nnc(C)n2C)n1	-0.1%	1.3%	i	i
COc1ccc(-c2nc(Cn3c(SCc4cccc(F)c4)nc4cccnc43)c(C)o2)cc1	20µM*	.	i	?
O=C(COc1ccc(F)cc1Cl)Nc1nnc(-c2ccc(F)c(F)c2)o1	.	.	.	i
CC(C)(C)C(=O)O/N=C(\N)c1c(Cl)cccc1Cl	12.6µM*	3.3%	i	i
CC(C)(C)C1CCc2nc(NC(=O)Cc3ccccc3)sc2C1 (stereo unspecified)	31.6µM*	.	i	i
O=C(NNc1nc2c(F)cccc2s1)C1COc2ccccc2O1 (stereo unspecified)	-12.5%[0.397 µM]	1.6%	i	i

Compound activity: PubChem, National Center for Advancing Translational Sciences (NCATS)
